# Tests used:
# Assay in all cases: growth inhibition (% activity, log2 RLU normalised to DMSO / staurosporine); higher = more growth inhibition
# Conditions in all cases: 33 µM
# DIPGX29 = test system: DIPGX29 (H3.3 K27M diffuse intrinsic pontine glioma line)
# How it was run: (§1)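 On Geltrex-coated 384-well plates, pHGG cell lines and H9-derived neural stem cells were grown with approved drugs pinned in at a single final concentration of about 33 μM, in triplicate, for 7 days at 37 °C, 5% CO2. Per-plate normalisation of log2-transformed CellTiter-Glo luminescence to % activity between solvent and positive control wells followed. Each growth-inhibition value is the median over the replicates.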
# DIPGX37 = test system: DIPGX37 (H3.3 K27M diffuse intrinsic pontine glioma line)
# How it was run: as §1
# DIPGX7 = test system: DIPGX7 (H3.3 K27M diffuse intrinsic pontine glioma line)
# How it was run: as §1
# DIPGX9 = test system: DIPGX9 (diffuse intrinsic pontine glioma line)
# How it was run: as §1
# HGGX39 = test system: HGGX39 (paediatric high-grade glioma line)
# How it was run: as §1
# HGGX6 = test system: HGGX6 (H3.3 G34R paediatric high-grade glioma line)
# How it was run: as §1
# HNSC = test system: HNSC
# How it was run: as §1
# SUDIPGIV = test system: SUDIPGIV (diffuse intrinsic pontine glioma line)
# How it was run: as §1
# SUDIPGVI = test system: SUDIPGVI (diffuse intrinsic pontine glioma line)
# How it was run: as §1
# SUDIPGXIII = test system: SUDIPGXIII (diffuse intrinsic pontine glioma line)
# How it was run: as §1
SMILES,growth inhibition (DIPGX29),growth inhibition (DIPGX37),growth inhibition (DIPGX7),growth inhibition (DIPGX9),growth inhibition (HGGX39),growth inhibition (HGGX6),growth inhibition (HNSC),growth inhibition (SUDIPGIV),growth inhibition (SUDIPGVI),growth inhibition (SUDIPGXIII)
Nc1nc2c(ncn2COC(CO)CO)c(=O)[nH]1,-0.593%,2.32%,-1.01%,1.05%,1.32%,1.03%,-1.32%,-0.797%,-0.103%,1.94%
Cc1ccnc(NS(=O)(=O)c2ccc(N)cc2)n1,0.307%,1.2%,-0.936%,0.0876%,1.13%,-0.277%,-0.552%,0.606%,0.117%,1.12%
CCn1cc(C(=O)O)c(=O)c2cc(F)c(N3CCNCC3)nc21,-0.406%,0.315%,-0.279%,-2.11%,0.108%,-1.99%,2.46%,0.478%,0.763%,0.429%
Nc1ccc(O)c(C(=O)O)c1,0.36%,1.83%,0.431%,2.63%,1.1%,1.6%,2.49%,0.538%,1.92%,-1.01%
CCn1cc(C(=O)O)c(=O)c2cc(F)c(N3CCNCC3)cc21,-0.303%,1.84%,0.79%,0.854%,3.3%,2.09%,3.22%,-0.867%,0.897%,3.56%
Cc1oncc1C(=O)Nc1ccc(C(F)(F)F)cc1,12%,9.13%,10.1%,22.6%,24.2%,9.78%,55.7%,28.2%,1.33%,2.78%
C[C@@H](O[C@H]1OCCN(Cc2n[nH]c(=O)[nH]2)[C@H]1c1ccc(F)cc1)c1cc(C(F)(F)F)cc(C(F)(F)F)c1,8.42%,0.0612%,5.7%,4.43%,12.5%,7.33%,8.95%,13.5%,5.21%,10.1%
CC(=O)/N=c1/sc(S(N)(=O)=O)nn1C,1.46%,2.45%,2.3%,1.1%,4.29%,1.67%,5.67%,0.751%,1.6%,-14.4%
NC[C@@H]1O[C@H](O[C@H]2[C@@H](O)[C@H](O[C@@H]3[C@@H](O)[C@H](N)C[C@H](N)[C@H]3O[C@H]3O[C@H](CN)[C@@H](O)[C@H](O)[C@H]3N)O[C@@H]2CO)[C@H](N)[C@@H](O)[C@@H]1O,0.966%,0.68%,1.55%,0.402%,2.24%,-1.34%,20.2%,2.53%,-6.55%,-0.235%
CCOC(=O)n1ccn(C)c1=S,1.7%,2.04%,0.732%,1.21%,0.889%,2.62%,0.384%,-0.192%,2.2%,-16.1%
C=CCc1cc(OC)c(O)c(C(=O)NCCO)c1,-2.1%,0.086%,-1.32%,0.81%,-1.9%,-0.129%,-0.87%,-1.83%,0.104%,-0.0438%
CN(C)C(=N)NC(=N)N,-1.21%,-7.32%,-1.41%,-1.73%,-3.04%,-0.131%,-0.258%,-2.86%,-9.44%,-1.47%
CC[C@@H]([C@H](C)O)n1ncn(-c2ccc(N3CCN(c4ccc(OC[C@@H]5CO[C@@](Cn6cncn6)(c6ccc(F)cc6F)C5)cc4)CC3)cc2)c1=O,-3.19%,-0.0907%,-0.181%,-2.09%,-0.245%,-1.15%,-2.54%,-2.62%,-1.64%,0.673%
CC(C)C(=O)Oc1ccc(CO)cc1[C@H](CCN(C(C)C)C(C)C)c1ccccc1,0.102%,-1.82%,0.436%,0.893%,1.59%,-1.41%,0.95%,-0.518%,1.55%,0.403%
CCC[S+]([O-])c1ccc2[nH]c(NC(=O)OC)nc2c1 (stereo not given),3.39%,3.5%,1.48%,2.55%,0.691%,2.32%,3.73%,2.81%,-0.51%,2.63%
O=c1[nH]c(=O)n(C2CCCO2)cc1F (stereo not given),-0.615%,0.56%,-0.536%,-0.0713%,1.51%,-0.669%,-0.796%,-1.49%,-0.356%,-6.49%
N[C@@H](CSCCCO)C(=O)O,-3.76%,-2.47%,0.0116%,-2.7%,-4.4%,-5.11%,22.1%,-4.19%,-9.19%,-0.641%
CCCSc1ccc2[nH]c(NC(=O)OC)nc2c1,7.72%,7.1%,6.94%,11.9%,15.5%,7.25%,61.3%,19%,-3.32%,4.87%
CC1(C)Cc2c(-c3ccccc3)c(-c3ccc(Cl)cc3)c(CC(=O)O)n2C1,1.89%,3.9%,3.38%,1.48%,2.51%,-0.994%,8.73%,1.41%,1.99%,1.12%
CCCCCCCCCCCCCCCCCCCCCCO,0.193%,0.0924%,-0.407%,0.0399%,-0.179%,0.445%,1.03%,-1.18%,1.92%,1.68%
N=C(N)NS(=O)(=O)c1ccc(N)cc1,1.78%,3.55%,1.86%,2.35%,3.26%,1.87%,0.257%,1.45%,1.1%,-0.789%
